High-throughput results: PubChem BioAssay, several laboratories
LMP1 NFkB inh – EBV LMP1-driven NF-kappaB luciferase reporter inhibitors, primary screen, cell-based, luminescence, single point. AID 504558, 2011. 350,000 tested, 0.69% active. inhibition, % at 12.5 µM. LMP1-induced NF-kappaB luciferase reporter cells; in the data active = inhibition above about 41%;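 also: 0% = neutral control wells and 100% = reference inhibitor control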
TWEAK Fn14 block – inhibitors of TWEAK-Fn14 signaling, primary screen, luciferase reporter cells, uHTS; TWEAK-stimulated Fn14 reporter cells, luciferase luminescence, 8 h; inhibition, % at 10 µM; 360,000 tested, 2% active; in the data active = inhibition above about 50%
Peg3 prom inh – Peg3 promoter-driven luciferase inhibitors, primary screen, cell-based, HeLa, luciferase luminescence | HeLa PEG-Prom luciferase reporter, overnight | inhibition, % at 20 µM | 360,000 tested, 1.7% active | AID 588405, 2011;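 active = inhibition of at least 50% at 20 µM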
MITF TRPM1 inh – inhibitors of MITF-dependent TRPM1 promoter reporter, primary screen, cell-based, SK-MEL-5, single point, luciferase; SK-MEL-5 TRPM1 promoter luciferase, 24 h; inhibition, % at 12.5 µM; 330,000 tested, 0.83% active; AID 488899, 2010;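 active = mean inhibition across replicates of 60% or more, whatever share of single replicates reaches that level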
TROY signal inh – inhibitors of TROY-driven NF-kB signaling, primary screen, Q293 LMP1-TROYcd cells, NF-kB luciferase, uHTS. inhibition, % at 10 µM. 360,000 tested, 0.98% active. AID 1347056, 2019. Q293 LMP1-TROYcd NF-kB luciferase reporter, 4 h;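 active = compounds whose plate-normalised and pattern-corrected inhibition of the luciferase reporter signal at the single screening dose is 50% or more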
Shn3 inh set2 – reduction of Shn3 3'UTR firefly luciferase signal, primary screen, Schnurri-3 inhibitor project, cell-based, Clone20 osteoblasts, set 2; Clone20 osteoblast Shn3 3'UTR firefly luciferase, 24 h; inhibition, % at 12.5 µM; 360,000 tested, 0.52% active; AID 588674, 2011;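 active = mean inhibition of at least 75% with every replicate also reaching 75%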;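 also: 0% = median of neutral control wells and 100% = pilot-screen positive control compound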
Active calls of the source: *; . = not tested or not shown; ! = not active in a repeat. A selection: hits, their analogues and other compounds. The true share with any hit is near 4.1%.

SMILES | LMP1 NFkB inh | TWEAK Fn14 block | Peg3 prom inh | MITF TRPM1 inh | TROY signal inh | Shn3 inh set2
Cc1nn(-c2ccc(Cl)cc2)c(=O)c2ccccc12 | -37.9 | -6.5 | -181.2 | -10.6 | -38.5 | -82.2
Cc1csc(N(C(=O)CCNC(=O)c2ccc([N+](=O)[O-])cc2)c2ccccc2)n1 | 0.5 | -0.6 | 17.1 | 14.9 | -7.1 | -34.2
Cc1cccc(C)c1OCC(O)CN1CCC(CN2C(=O)c3cccc4cccc(c34)C2=O)CC1 (stereo unspecified) | -30.9 | 61.5* | 54.5* | 14.3 | 22.0 | 6.3
COc1ccc(NC(=O)CCS(=O)(=O)c2ccc3c(c2)CCCN3C(C)=O)cc1Cl | -11.1 | 5.9 | 12.1 | 0.0 | -9.5 | 19.7
Cc1ccc(NC(=O)COC(=O)CCc2ccccc2)c(Cl)c1 | -4.4 | 8.8 | -13.5 | -0.9 | -24.4 | -12.0
CC(=O)c1c(C)[nH]c(C(=O)Nc2cccc(C(F)(F)F)c2)c1C | 10.3 | -17.4 | -99.0 | -39.1 | -21.9 | 1.3
CCNC(=O)NC(=O)C(C)OC(=O)CCCSc1nc2ccccc2s1 (stereo unspecified) | 11.4 | 59.3* | 13.7 | 38.5 | 39.3 | -3.7
COc1ccccc1N1CC(C(=O)Nc2cc(C(F)(F)F)ccc2N2CCCC2)CC1=O (stereo unspecified) | 6.0 | 2.0 | 2.8 | 2.4 | 7.5 | -6.5
Cc1cc(C(C)(C)C)ccc1Oc1cccc2c1S(=O)(=O)N(C1CCCC1)CC(COCc1ccccc1)O2 (stereo unspecified) | 15.8 | 20.5 | 14.4 | 9.8 | 2.2 | 80.3
COc1ccccc1C1CCN(c2cc(O)ccc2[N+](=O)[O-])CC1 | -3.8 | -8.6 | 14.9 | -5.9 | 56.5* | -5.6
CSC1=NC(=O)/C(=C\c2cccc3ccccc23)S1 | 7.0 | 25.1 | 56.5* | 10.7 | -4.0 | 15.6
Cc1cc(Br)cn2c(Cc3ccsc3)c(-c3cccc(Cl)c3)nc12 | . | 14.3 | -13.5 | . | 19.3 | 14.0
CC(C)(C)c1ccc(/C=C(\c2nc3ccccc3[nH]2)S(=O)(=O)c2ccccc2)cc1 | 3.2 | 94.8* | 104.2* | 91.3* | 46.2 | 94.0*
CN(CC(=O)Nn1cnnc1)S(=O)(=O)c1ccccc1 | 1.5 | 10.0 | 20.1 | -9.4 | -10.0 | -7.1
O=C(CCCOc1ccc(Cl)cc1Cl)NCCCO | -10.8 | -22.8 | -18.8 | 5.0 | -0.5 | -12.8
C[C@H](CO)N1C[C@H](C)[C@@H](CN(C)C(=O)c2ccc3c(c2)OCO3)Oc2cc(/C=C/c3ccccc3)ccc2S1(=O)=O | -0.2 | -15.2 | 61.8* | . | 2.7 | 13.2
COC(=O)Cc1c(O)ccn(Cc2ccc(Cl)c(Cl)c2)c1=O | -4.2 | -7.3 | -6.1 | -1.4 | 5.5 | 12.3
COc1cccc2c1C(=O)c1c(O)c3c(c(O)c1C2=O)C[C@@](O)(C(=O)CO)C[C@@H]3O[C@H]1C[C@H](N)[C@H](O)[C@H](C)O1 | 83.7* | 86.6* | 94.6* | 86.9* | 5.2 | 92.0*
Nc1ncnc(Sc2ccc(Cl)cc2)c1[N+](=O)[O-] | 0.6 | 68.9* | -7.3 | -0.1 | -7.1 | -0.7
COCc1c(C(=O)Nc2cccc(S(=O)(=O)N3CCCCC3)c2)oc2ccccc12 | 2.3 | 38.7 | 22.5 | 2.9 | 2.8 | 85.6*
Cc1cc(C)c2cc(C#N)c(N3CCCN(C(=S)NCCCN(C)C)CC3)nc2c1 | -20.8 | -3.7 | 104.1* | 87.6* | 9.8 | 11.8
CN(C)CCOc1ccc2c(c1)C(=O)C(=Cc1ncc([N+](=O)[O-])n1C)C2 | 24.8 | -0.1 | 103.2* | . | 17.5 | 50.9
Cc1ccccc1N1C(=O)C(Cl)=C(N2CCOCC2)C1=O | 1.5 | 6.5 | 13.0 | 0.7 | 2.1 | -20.6
CCCCCCCCSC1=CC(=O)C(OC)=C(OC)C1=O | -3.4 | 29.1 | 93.1* | . | -2.7 | 94.9*
C=C1C(=O)[C@@]23[C@H](O)C[C@@H]4C(C)(C)CC[C@H](O)[C@@]4(C)[C@@H]2CC[C@@H]1[C@H]3O | 94.3* | 95.0* | 101.6* | 92.7* | 28.2 | 98.0*
SMILES | LMP1 NFkB inh | TWEAK Fn14 block | Peg3 prom inh | MITF TRPM1 inh | TROY signal inh | Shn3 inh set2
OC(c1cc(-c2ccc(C(F)(F)F)cc2)nc(C(F)(F)F)c1)C1CCCCN1 (stereo unspecified) | -11.7 | -3.2 | 109.2* | 100.0* | 31.7 | 96.5*
O=S(=O)(NCC(Nc1ccc(Cl)cc1)c1ccccc1)c1ccc(Cl)cc1 (stereo unspecified) | -1.9 | 69.1* | 38.8 | 2.6 | 51.4* | 52.1
O=C(Cn1nnc(-c2ccccc2)n1)N/N=C/c1cc([N+](=O)[O-])ccc1O | 16.5 | -0.9 | 8.2 | 19.2 | -9.7 | -0.7
COc1ccc(-c2nc(C)ncc2-c2ccccc2)c(O)c1 | 43.3* | -2.0 | 20.2 | 3.6 | -5.9 | 16.5
O=C1C=C(Nc2ccccc2)c2ccccc2C1=O | 1.7 | -1.5 | 24.4 | 102.5* | -0.7 | 42.2
Cc1ccc(NC(=O)CCN2CCN(CCO)CC2)cc1 | 5.4 | -2.1 | 15.5 | -2.0 | -1.2 | -2.4
Cc1coc(NC(=O)CSc2nc(-c3ccc(Cl)cc3)cc(C(F)(F)F)c2C#N)n1 | -58.0 | -42.1 | 59.5* | 22.4 | 6.7 | 8.3
COC(=O)c1c(NC(C)=O)sc2c1CCCCC2 | -2.8 | 8.0 | -7.8 | 4.1 | 5.6 | 5.9
Cc1ccc(C(=O)NC2CCN(S(=O)(=O)c3ccccc3)CC2)cc1 | 1.5 | -7.7 | 11.3 | -6.7 | 12.1 | -5.6
Cc1cccc(C2c3[nH]c4ccccc4c3CCN2Cc2cccn2-c2ncccn2)c1 (stereo unspecified) | -11.0 | -11.4 | 0.1 | -4.2 | -15.0 | 7.7
CC(=O)NC(Cc1ccccc1F)C(=O)NC1CCN(S(=O)(=O)c2ccccc2)CC1 (stereo unspecified) | 6.4 | -23.3 | -0.1 | 4.7 | 17.5 | 7.4
O=C(O)CC1NC(=S)N(Cc2ccccc2)C1=O (stereo unspecified) | 12.1 | 15.3 | 52.4* | . | 8.2 | -2.0
COC(=O)c1ccc(CNC(=O)c2sccc2-c2ccccc2)cc1 | 3.5 | -2.4 | 9.9 | 79.3* | 16.8 | 16.6
O=C(O)CCN1C(=O)S/C(=C\c2cccnc2)C1=O | -4.3 | -2.4 | 5.8 | 12.3 | 78.7* | -19.7
COc1ccc(/C=N/NC(=S)Nc2cccc(C(=O)O)c2)cc1OC | 15.4 | 76.2* | 11.9 | 25.9 | 19.1 | -4.7
N#C/C(=C\c1ccc(O)c([N+](=O)[O-])c1)c1nc2ccccc2s1 | 1.3 | 53.3* | -50.3 | -1.5 | 50.2* | -2.0
O=C(COC(=O)c1ccc[nH]c1=O)Nc1cc(S(=O)(=O)N2CCCCC2)ccc1Cl | -8.0 | -10.5 | 3.2 | 8.0 | 9.5 | 1.3
